Compound activity: PubChem BioAssay, National Center for Advancing Translational Sciences (NCATS)
Sampled rows, rich in hits. Any-hit rate of the full collection: about 2.4%.
D2 PAM-1 = positive allosteric modulators of human D2 dopamine receptor; P14416; HEK293 T-REx D2, calcium flux, EC20 dopamine potentiation; potentiation, % at 10 µM; 340,000 compounds, 0.34% hits; AID 485347;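 active means potentiation over 3 SD above the plate norm, cut at about 30% in these data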; further: 0% is about no effect
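Primary screen. Calcium kinetics in induced HEK293 T-REx D2 cells: compound pre-addition 180 s, EC20 dopamine, 180 s more.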
B2AR arrestin = recruits beta-arrestin to the human beta2-adrenergic receptor; beta-arrestin recruitment to beta2AR, cell-based reporter; Potency, µM (doses to about 46.1 µM), for inactives: at the highest dose activation, usual class: activators; 330,000 compounds, 0.02% hits; active means well fitted activation curve with a large enough effect;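 further: potency means the concentration at half of the fitted maximal effect; 0% = DMSO controls and full agonism = EC100 isoproterenol or metaproterenol; nearly all actives have a fitted effect of over 65% in size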
Target sequence (P07550 whole entry, looked up): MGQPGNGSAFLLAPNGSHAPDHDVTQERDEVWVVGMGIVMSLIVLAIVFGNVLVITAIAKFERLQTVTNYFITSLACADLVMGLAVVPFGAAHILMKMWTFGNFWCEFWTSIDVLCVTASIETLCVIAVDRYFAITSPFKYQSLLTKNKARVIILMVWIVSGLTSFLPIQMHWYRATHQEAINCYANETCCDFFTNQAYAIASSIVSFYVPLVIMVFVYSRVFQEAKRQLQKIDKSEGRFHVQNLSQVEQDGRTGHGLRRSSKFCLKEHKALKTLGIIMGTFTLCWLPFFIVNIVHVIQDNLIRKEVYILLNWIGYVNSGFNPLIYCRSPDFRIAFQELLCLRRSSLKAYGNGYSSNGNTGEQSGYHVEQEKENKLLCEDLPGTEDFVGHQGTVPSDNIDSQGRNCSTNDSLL
D2 PAM-2 = positive allosteric modulators of human D2 dopamine receptor | P14416 | DiscoveRx D2 beta-arrestin cells, luminescence, 90 min; 100% = 57 uM dopamine signal | potentiation, % (no concentration beside the values) | 360,000 compounds, 0.23% hits | AID 624464; in the data active means potentiation above about 50%
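PathHunter beta-arrestin assay in DiscoveRx D2 cells. Compounds were added with an EC20 of dopamine (50 nM final) for 90 min at 37 deg C. Luminescence was read 1 h after detection reagent, with 57 uM dopamine as the EC100 control.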
D2 ag-1 = human D2 receptor agonism in beta-arrestin assay; P14416; DiscoveRx PathHunter D2 beta-arrestin, luminescence, 90 min; 100% = 57 uM dopamine signal; activation, % (concentration not given with the values); 360,000 compounds, 0.084% hits; AID 624465; in the data active means activation above about 40%
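Agonist mode: compounds alone added to overnight-plated D2 PathHunter cells for 90 min at 37 C, with 57 uM final dopamine (EC100) defining full response. Beta-arrestin recruitment detected by chemiluminescent reagent, read after 1 h at ambient temperature.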
D2 ag-2 = D2 dopamine receptor (human) agonism; activation, % at 2 µM; AID 485358; HEK293 T-REx D2 cells, calcium flux agonist mode; 340,000 compounds, 0.53% hits; P14416;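 active means activation over 3 SD above normal in the single-dose calcium agonist read, cut at about 30% in these data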; further: 0% is about no effect
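Agonism is scored from calcium flux in a force-coupled, inducible HEK293 cell line expressing D2, read kinetically for 180 s after compound addition against dopamine controls.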
D2 antag = antagonists of human D2 dopamine receptor; P14416; inhibition, % at 10 µM; AID 485344; 340,000 compounds, 2% hits; HEK293 TREx D2 cells, calcium flux, dopamine EC80; in the data active means inhibition above about 30%; inactive means below that, where a call was filed; further: 0% is about no effect
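In this primary screen, negative modulation is detected by tracking calcium flux after an EC80 dopamine challenge in inducible HEK293 T-REx D2 cells preexposed to test compound for 180 s.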
Numbers without * were called inactive; ? = inconclusive; / = no result shown.

SMILES	D2 PAM-1	B2AR arrestin	D2 PAM-2	D2 ag-1	D2 ag-2	D2 antag
Cc1sc2ncnc(N3CCN(CCOc4ccc(Cl)cc4)CC3)c2c1C	-12	0%	-4	2	-1	35*
COc1ccc(OCC(O)CNC(C)c2ccccc2)cc1 (stereo not drawn)	6	1%	-5	-1	2	-10
COc1cc(C(=O)N(Cc2cccnc2)Cc2cc3cc4c(cc3[nH]c2=O)OCCO4)cc(OC)c1OC	7	0%	5	-3	0	37*
COc1ccc(C2C3CCCCC3(O)CCN2C(=O)c2cccs2)cc1 (stereo not drawn)	/	1%	-24	-2	/	/
Cc1cccc(N2CCN(c3ccc4cc(S(=O)(=O)N5CCC(C)CC5)ccc4n3)CC2C)c1 (stereo not drawn)	9	/	/	/	0	/
COc1ccc2c(c1)CC(C(=O)NCCCN1CCN(c3ccccc3F)CC1)CO2 (stereo not drawn)	-25	/	/	/	/	/
CCOc1cc(CN2CCCC(N3CCN(c4ccc(F)cc4)CC3)C2)ccc1OC (stereo not drawn)	-15	0%	-1	-4	0	-2
COCCNC(=S)N(CCc1c(C)[nH]c2ccc(Cl)cc12)Cc1cccs1	2	0%	-1	1	1	5
CC(NC(=O)Cc1ccc(F)cc1)C(c1cccs1)N1CCN(C)CC1 (stereo not drawn)	50*	3%	3	-1	0	-1
Cc1cc(C(C)(C)C)cc(C)c1CC1=NCCN1	-30	-1%	-21	-1	23	50*
CC(C)CCNC(=O)[C@H](Cc1ccccc1)N1Cc2ccccc2C1=O	3	0%	-5	-3	-2	-13
CCCCn1c(SCC(=O)N2CCCCC2)nc2cc(S(N)(=O)=O)ccc21	2	0%	-19	-2	1	-1
O=C(O)CSc1ncnc2scc(-c3ccc(Br)cc3)c12	1	0%	0	0	1	-3
CCOC(=O)c1ccc(NC(=O)CSc2nnc(CNc3ccc(C)cc3)n2C)cc1	-6	0%	50*	0	1	-9
COc1ccc(S(=O)(=O)N(C(=O)c2ccco2)c2cc3sc(=O)oc3c3ccccc23)cc1	2	-1%	97*	?	0	0
NC(=O)C1CCN(S(=O)(=O)c2cccc(S(=O)(=O)N3CCCCC3)c2)CC1	8	0%	5	0	1	70*
O=C(CN1C(=O)NC2(CCCC2)C1=O)NCCC1=CCCCC1	25	0%	2	-2	0	-2
CCOc1ccccc1CN1C(=O)c2ccccc2C1C(=O)NCC1CCCO1 (stereo not drawn)	6	0%	-1	-2	1	-27
CCOc1ccccc1N1CCN(CC(O)COC2CCCc3ccccc32)CC1 (stereo not drawn)	-34	0%	-7	-1	6	78*
O=C(Nc1ccc2c(c1)nc1n2CCOC1)C1CCCCC1	-4	0%	19	1	0	9
C[C@H](CS)C(=O)N1CCC[C@H]1C(=O)O	13	1%	-6	2	1	30*
CC(C)n1c2ccccc2c2nc3ccccc3nc21	40*	0%	-19	-6	-1	-10
COc1ccc(Nc2oc(-c3cccs3)nc2C#N)cc1	11	-1%	62*	8	0	-8
CCCCCn1c(=O)c(C(=O)OCC)c(O)c2ccccc21	9	0%	15	-2	-1	-2
C[C@@H]1NC(=O)[C@H](CCCN=C(N)N)NC(=O)c2cc([N+](=O)[O-])cc(I)c2OCC[C@@H](C(N)=O)NC1=O	0	0%	/	/	-1	32*
SMILES	D2 PAM-1	B2AR arrestin	D2 PAM-2	D2 ag-1	D2 ag-2	D2 antag
CCOC(=O)c1sc(NC(=O)CSc2nc(C)cc(C)n2)c(C#N)c1C	1	0%	-2	-2	0	4
O=C(c1ccco1)N1CCN(Cc2ccc(F)cc2)CC1	-17	-1%	?	44*	81*	58*
CCOCc1c(C(=O)N2CCN(CC(=O)Nc3ccc(F)cc3)CC2)oc2ccccc12	-12	0%	4	-4	0	72*
Cc1ccc(NC(=S)Nc2ccc(S(=O)(=O)Nc3ncccn3)cc2)c(C)c1	-5	-1%	-8	-1	0	-11
Cc1nc(/N=C(\N)NC(=O)c2ccccc2)nc2ccccc12	7	0%	-17	0	0	-12
O=C(O)c1ccc(N2CCCS2(=O)=O)cc1	-1	0%	5	-2	0	34*
O=C(NCc1ccccc1CN1CCCC1)c1ccc(Cl)c(S(=O)(=O)N2CCCC2)c1	-26	0%	-32	-2	0	33*
Cc1ccc(NC(=O)/C=C/c2ccc3c(c2)OCO3)nc1	-1	0%	-8	-1	0	-13
CCOC(=O)N=S(N)(=O)c1ccc(Cl)cc1 (stereo not drawn)	31*	0%	-2	0	0	-13
Nn1c(SCC(=O)Nc2ccccc2F)nnc1C1CCCCC1	37*	0%	-10	2	0	-9
C1=CC2c3ccccc3NC(c3ccncc3)C2C1 (stereo not drawn)	3	3%	70*	14	1	-16
CC(C)(C)c1ccccc1OCCOCCN1CCCCCC1	-27	0%	-10	3	0	31*
CC(Oc1ccccc1)C(=O)NC1CCN(Cc2ccccc2)CC1 (stereo not drawn)	-28	0%	-20	-3	0	42*
COC(=O)c1[nH]c2cc(C)ccc2c1NC(=O)CN1CCOCC1	-15	0%	0	0	-1	5
Cn1c(=O)c([N+](=O)[O-])c(NCCc2ccccc2)c2ccccc21	-13	0%	-17	-6	-1	38*
CCOC(=O)CC1Sc2ccccc2NC1=O (stereo not drawn)	18	0%	-4	-4	/	-11
COc1ccc(S(=O)(=O)N2CCC3(CC2)CC(=O)c2ccccc2O3)cc1OC	-11	-1%	-4	9	0	45*
CC(CCc1ccccc1)NCC(O)COc1ccccc1 (stereo not drawn)	-30	0%	-9	5	35*	55*
CN1CCN(CCCC(=O)c2ccc(F)cc2)CC1	-20	-1%	-52	-4	-1	21
CCCCn1c(=O)c2c(nc3n2CCCN3Cc2ccccc2)n(C)c1=O	8	-1%	0	0	6	34*
CCOC(=O)N1CCN(CC(O)COc2ccc(C(C)C)c(C)c2)CC1 (stereo not drawn)	-19	-1%	-3	-3	31*	7
